Experimental findings from PubChem BioAssay AID620 (Sanford-Burnham Center for Chemical Genomics, 2007) are described below.

The whole screen tested about 87,000 compounds, of which about 360 (0.41%) were called active. The entries come from a sample that favours actives as a whole. Values without a mark were called inactive. Cut-off read from the data, not from the text of the source: active = cytotoxicity above about 50%; inactive = the rest.

The assay in a line: cytotoxicity in HT1080 fibrosarcoma cells, cell-based, fluorescence readout (AID 620).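 Note: cells exposed to compound overnight then 4 h with Alamar Blue; 0% = vehicle DMSO and 100% = killing control.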 Particulars: HT1080 viability, at 10 µM, active compounds read high.
Consider `O=C(CN1CCN(c2ccccn2)CC1)N1c2ccccc2Sc2ccc(C(F)(F)F)cc21`, for which the cytotoxicity was 6.6%.

Take `CCn1ncc(C2=NOC(C(=O)Nc3ccc(C)cc3)C2)c1C` (configuration not stated): the cytotoxicity was 7.8%.

`CC(C)(C)N(Cc1ccccc1)C(=O)c1ccc2c(c1)OCCO2`: the cytotoxicity was -6.6%.

Take `COc1cc(CC(=O)Oc2ccc3c(c2)OCO3)cc(OC)c1OC`: the cytotoxicity is 2.2%.

As for `CCOCCOC(=O)c1[nH]c2c(c1C)C(=O)CC(c1ccc(N(C)C)cc1)C2` (configuration not stated), the cytotoxicity was -3.6%.

As to `Cc1ccccc1-c1nc(CN2CCCC(C(=O)NCc3cccnc3)C2)c(C)o1` (configuration not stated), the cytotoxicity was -7.7%.

On to `COc1ccc(-n2nnnc2-c2ccccc2)cc1`, for which the cytotoxicity is 58.8% (active).

For the molecule `O=C1CN(C(=O)c2ccccc2)c2ccccc2N1`, the cytotoxicity is 1.9%.

Turning to `COCCOC(=O)c1[nH]c2c(c1C)C(=O)CC(c1ccc(N(C)C)cc1)C2` (configuration not stated), the cytotoxicity is -0.7%.

`CCCCCCCCCn1c2c(c(=N)c3c1CCC3)CCC2`: the cytotoxicity was 51.6% (active).

As for `CCOc1ccc(-c2nnc3n2N=C(c2ccc(OC)cc2)CS3)cc1`, the cytotoxicity is 11.5%.

In the case of `COc1cc(CC(=O)NCc2ccc3c(c2)OCO3)cc(OC)c1OC`, the cytotoxicity was 3.1%.

Take `CCOC(=O)C1CCCN(Cc2ccccc2OCC)C1` (configuration not stated): the cytotoxicity was 8.9%.

Take `COCCn1c(N)c(S(=O)(=O)c2cccs2)c2nc3ccccc3nc21`: the cytotoxicity is 11%.

On to `CCN1CCN(C(=O)Cn2ncc3ccsc3c2=O)CC1`, for which the cytotoxicity was -5.8%.

For `O=C(OCC(=O)N1CCN(c2ccccc2)CC1)C1=COCCO1`, the cytotoxicity was -8.1%.

As for `COc1ccc(C2C(C#N)=C(C)NC3=C2C(=O)c2ccccc23)cc1` (configuration not stated), the cytotoxicity is 3%.

Consider `Cc1ccc(NCC(=O)N/N=C\C(Br)=C\c2ccccc2)cc1`, for which the cytotoxicity is 8.3%.

Take `COC1(OC)N=C(N)C2(C#N)C(c3cccc(Oc4ccccc4)c3)C12C#N` (configuration not stated): the cytotoxicity was 0.4%.

Consider `CCC(=O)Nc1nonc1-c1nc2ccccc2n1Cc1cccc2ccccc12`, for which the cytotoxicity was 56.3% (active).

Take `Cc1nnc(SCC(=O)Nc2ccc3c(c2)OCO3)o1`: the cytotoxicity was 12.7%.

Regarding `COc1ccc(OC)c(S(=O)(=O)n2nc(-c3ccccc3)cc2N)c1`, the cytotoxicity was -6.1%.

With `O=C(O)CSCCc1ccccn1`, the cytotoxicity was 8.2%.

Take `COC(=O)C1=C(C)Nc2nnnn2C1c1cccnc1` (configuration not stated): the cytotoxicity was 10%.

On to `COc1ccc(-n2nnnc2-c2cccc(OC)c2)cc1`, for which the cytotoxicity was 48.1%.

Consider `CCOc1ccccc1N1CCN(C(=O)C2c3ccccc3Oc3ccccc32)CC1`, for which the cytotoxicity is -0.5%.

For the molecule `O=c1oc2c(CN3CCOCC3)c(O)c(Cl)cc2c2c1CCC2`, the cytotoxicity was 7.1%.

`COc1cccc(C2c3c(-c4cc(Cl)c(C)cc4O)n[nH]c3C(=O)N2Cc2cccnc2)c1` (configuration not stated): the cytotoxicity is -4.8%.

Take `CC(C)c1cc(Nc2cccc(O)c2)cc(C(C)C)c1O`: the cytotoxicity was 2%.

On to `O=C(c1ccc(F)cc1)N1CCN(c2ncccn2)CC1`, for which the cytotoxicity is 2%.

In the case of `c1ccc(CCn2c(C3CC3)nc3ccccc32)cc1`, the cytotoxicity is -16.9%.

Turning to `O=C1C(Cl)=C(Nc2ccccc2O)C(=O)N1c1ccccc1`, the cytotoxicity was -3.8%.

For the molecule `CC1/C(=N/O)CC(c2ccccc2)N(C)C1c1ccccc1` (configuration not stated), the cytotoxicity was -0.2%.

As to `CCSc1nccc(-c2nn(-c3ccc(C)cc3)ccc2=O)n1`, the cytotoxicity was 29%.

Regarding `CC(C)c1ccc(C(=O)CSc2ncn[nH]2)cc1`, the cytotoxicity is -3.4%.

Take `NC(=O)C1CCN(C(=S)c2cccs2)CC1`: the cytotoxicity is 8.7%.

For `Cc1cccn2c(=O)c3cc(C(=O)NC4CCCC4)c(=N)n(C4CCCC4)c3nc12`, the cytotoxicity is 75% (active).

With `Cc1ccc2[nH]c(-c3ccccc3)cc(=O)c2c1`, the cytotoxicity was 71.1% (active).

In the case of `COc1cccc(CNC(=O)c2cc3ccccn3n2)c1`, the cytotoxicity is 0%.

For `O=C(CCc1ccccc1)Nc1ccc(Cl)cn1`, the cytotoxicity is 52.1% (active).

For `CCCCN1Cc2cc(C(=O)c3cc(F)ccc3O)cnc2NC1=O`, the cytotoxicity was -2.9%.

In the case of `CCOC(=O)N1CCC(NC(=O)c2ccc3c(c2)sc2nc(-c4cccc(OC)c4)cn23)CC1`, the cytotoxicity was 11.5%.

For the molecule `Cc1nn(-c2ccccc2)c2sc(C(=O)OCN3C(=O)c4ccccc4C3=O)cc12`, the cytotoxicity is -4%.

Take `COc1ccc(-c2cn3cc(Cl)ccc3n2)cc1OC`: the cytotoxicity is 98.8% (active).

With `CCOc1ccccc1NC(=O)CN(c1cc(C)cc(C)c1)S(=O)(=O)c1c(C)noc1C`, the cytotoxicity was -7.8%.

Turning to `Cc1occc1C(=O)Nc1ccc2c(c1)CCC2`, the cytotoxicity was 12.8%.

`Cc1[nH]nc2c1C(C1CC=CCC1)C(C#N)=C(N)O2` (configuration not stated): the cytotoxicity was 73% (active).

For `CN(C)CCCNC(=O)CC(c1ccccc1)c1ccccc1O` (configuration not stated), the cytotoxicity is 5.3%.

Turning to `CCCCCCN(C(=O)CCCCCN1C(=O)NC(c2ccc([N+](=O)[O-])cc2)C(C(=O)OCc2ccccc2)=C1C)C(C(=O)NCCCC)c1ccc(OCC(=O)OC)c(C(=O)OC)c1` (configuration not stated), the cytotoxicity is -7.3%.

As for `CCOC(=O)c1c(C)[nH]c(C(=O)OCC(=O)N2CCc3ccccc32)c1C`, the cytotoxicity was -4.1%.

For `CCCOCCOC(=O)c1[nH]c2c(c1C)C(=O)CC(c1cc(OC)ccc1OC)C2` (configuration not stated), the cytotoxicity was 1.3%.

Turning to `COc1ccccc1N1CCN(C(=O)C2c3ccccc3Oc3ccccc32)CC1`, the cytotoxicity was 56% (active).

In the case of `CC1CCC(C(C)C)C(OCC(O)CN2CCOCC2)C1` (configuration not stated), the cytotoxicity was 2.7%.

As to `CCc1cccc(CC)c1NC(=O)CN1CC(C)SC1=NC1CCCCC1` (configuration not stated), the cytotoxicity is -4.4%.

`COc1ccc2c(c1)c(=O)oc1cc(OCC(=O)N3CCCC(C)C3)ccc12` (configuration not stated): the cytotoxicity is -1.8%.

In the case of `CCOc1cc(S(=O)(=O)N2CCC(Cc3ccccc3)CC2)c(OCC)cc1-n1cnnn1`, the cytotoxicity was -6.4%.

On to `CCOC(=O)c1ccc(NC(=O)C(CC)(CC)C(=O)OCC)cc1`, for which the cytotoxicity is -4.9%.

With `CCOc1ccc(CSC2=NCCN2)cc1Cl`, the cytotoxicity is 12.8%.

In the case of `O=C(Nc1cccc(-c2cnc3ccccc3n2)c1)c1ccco1`, the cytotoxicity is -2.2%.

As for `Cc1ccccc1S(=O)(=O)Cc1ccc(C(=O)N2CC(C)CC(C)C2)o1` (configuration not stated), the cytotoxicity was -14.1%.

Turning to `CCN(CC)c1ccc2cc(-c3nc4ccccc4n3C)c(=O)oc2c1`, the cytotoxicity was 62% (active).

Consider `O=C(OC(C(=O)NC1CCCC1)c1ccccn1)c1cccs1` (configuration not stated), for which the cytotoxicity is -10%.

Regarding `CN(C)c1ccc(-c2nn3c(-c4ccc(Cl)cc4)nnc3s2)cc1`, the cytotoxicity is -10.2%.

For the molecule `COC(=O)C(Cc1cnc(Cl)s1)(C(=O)OC)c1ccc([N+](=O)[O-])cc1[N+](=O)[O-]`, the cytotoxicity is -2%.

For `Cc1cc(C)c(C)c(S(=O)(=O)NCc2ccco2)c1C`, the cytotoxicity was 24.4%.

Regarding `CCCCOc1ccc(Br)cc1/C(C)=N/NC1=NCCN1`, the cytotoxicity is 65.1% (active).

Take `CC1=CC(C)(C)N(S(=O)(=O)c2ccc(F)cc2)c2ccc(C)cc21`: the cytotoxicity is 61% (active).

In the case of `COc1cccc(C(c2sc3nc(C)nn3c2O)N2CCc3ccccc3C2)c1` (configuration not stated), the cytotoxicity was -7.4%.

On to `CC1(C)CC2CC(C)(CN2C(=O)Cc2ccccc2)C1` (configuration not stated), for which the cytotoxicity is -25%.

On to `COc1cc(C2CC(=O)c3c([nH]c(C(=O)OCCOC(C)C)c3C)C2)cc(OC)c1OC` (configuration not stated), for which the cytotoxicity is -1.3%.

Regarding `CCNc1ccc(S(=O)(=O)C(F)(F)F)cc1NC(=O)C12CCC(CC1)C2`, the cytotoxicity is 0.9%.

`C=CCOc1ccc2nc(NC(=O)OC)[nH]c2c1`: the cytotoxicity is 62.3% (active).

On to `COc1cc(NC(=O)COc2ccc(F)cc2)nc(OC)n1`, for which the cytotoxicity was 5%.

As to `COc1cccc(OCC(=O)Nc2c(C(=O)Nc3ccc(OC)cc3OC)oc3ccccc23)c1`, the cytotoxicity is 2.3%.

With `COc1ccccc1NC(=O)CSc1nnc(COc2ccc(Cl)cc2)n1Cc1ccco1`, the cytotoxicity was -2%.

With `O=C(Nc1ccc(N2CCN(C(=O)c3ccccc3)CC2)c(Cl)c1)c1ccc(Br)o1`, the cytotoxicity was 22.5%.

Consider `C(=C\c1ccccc1)/CSc1nnc(-c2ccncc2)n1Cc1ccco1`, for which the cytotoxicity is -2.1%.

Take `Cc1cc(NC(=O)CSc2nnc3c(C)cc4c(C)ccc(C)c4n23)no1`: the cytotoxicity was 58.9% (active).

For the molecule `Cc1cc(NC(=O)Nc2cc(C)nn2-c2ccccc2)n(-c2ccccc2)n1`, the cytotoxicity is 4.3%.

For the molecule `Cc1c(C(=O)OCC(C)C)[nH]c2c1C(=O)CC(c1ccco1)C2` (configuration not stated), the cytotoxicity was 63.9% (active).

Take `CSCCOC(=O)c1[nH]c2c(c1C)C(=O)CC(c1ccco1)C2` (configuration not stated): the cytotoxicity was 62.4% (active).

With `O=C(C1CCC(CNc2c(N3CCCCC3)c(=O)c2=O)CC1)N1CCCCC1` (configuration not stated), the cytotoxicity was -4.8%.

`COc1ccccc1NC(=O)Cn1nc(C(F)(F)F)c2c1CCCC2`: the cytotoxicity was -0.3%.

`Cc1nc2ccc(NC(=O)c3ccc(Cl)c(NC(=O)c4cccs4)c3)cc2s1`: the cytotoxicity is 3.4%.

`CCOc1ccc2nc(NC(=O)C3CCN(c4cnccn4)CC3)sc2c1`: the cytotoxicity is -5.6%.

For `Fc1ccc(-c2cc3nc4c(c(N5CCOCC5)n3n2)CCCC4)cc1`, the cytotoxicity is -15.8%.

Consider `COc1ccc(S(=O)(=O)Nc2cc(Cl)ccc2OC)cc1`, for which the cytotoxicity is 70.9% (active).

`Cc1onc(-c2ccccc2)c1C(=O)Nc1ccccc1N1CCOCC1`: the cytotoxicity is 3.3%.

On to `COc1ccc(NC(=O)c2ccc(-n3nc(C)cc3C)cc2)cc1OC`, for which the cytotoxicity is -17.7%.

Turning to `COc1ccc(C2=Nn3c(nnc3-c3ccccc3OC)SC2)cc1OC`, the cytotoxicity was 56.1% (active).

`CCCCCCCCCC(=O)OCC(O)CO` (configuration not stated): the cytotoxicity is -10.7%.

As to `CCOc1ccc(-c2cnc(SCC(N)=O)nc2N)cc1`, the cytotoxicity is 3.8%.

For `CCc1c(C)sc(NC(=O)C2CCCO2)c1C#N` (configuration not stated), the cytotoxicity is 0.6%.

Take `CCOC(=O)CNC(=O)CSc1nnc(Cn2c(=O)sc3ccccc32)n1C`: the cytotoxicity was -4.4%.

For the molecule `COC(=O)c1ccccc1NC(=O)Cn1c(-c2nonc2N)nc2ccccc21`, the cytotoxicity is 32%.

`CCn1ncc(C2=NOC(C(=O)NCc3ccc(Cl)cc3)C2)c1C` (configuration not stated): the cytotoxicity was 71.2% (active).

On to `Cc1cc(C)c(C)c(S(=O)(=O)NCC(=O)N2CCCC2)c1C`, for which the cytotoxicity is 6.8%.

Turning to `O=C(CNC(=O)c1ccc(Br)o1)Nc1cccc(-c2cnc3ccccc3n2)c1`, the cytotoxicity was -7.7%.

In the case of `COC(=O)[C@@H]1C[C@@H]2CC[C@@H](O)C[C@@H]2N1Cc1ccc(-c2ccccc2)cc1`, the cytotoxicity was 1.4%.

Regarding `COc1ccc(C(=O)Nn2c(C)ccc2C)cc1OC`, the cytotoxicity was -1%.

Take `COc1ccc(N(CC(=O)Nc2cc(C)ccc2OC)S(=O)(=O)c2c(C)noc2C)cc1`: the cytotoxicity is -2.6%.

With `Cc1cccc(OCC(=O)NCCN2CCOCC2)c1`, the cytotoxicity is 5.4%.
